The source of these data is PubChem BioAssay AID2283149 (EPA ToxCast).

As usually defined, the AC50 is the midpoint of the concentration-response curve, whichever way the signal moves.

Inconclusive results are not listed. Active and inactive are the calls of the source. How the source made its calls: active means hit-call score of the fitted dose curve at least 0.9, where 1 is the maximum; inconclusive means response in the unintended direction; inactive means score below 0.9.

Sequence of human Casein Kinase 1-alpha (CK1a), CSNK1A1 (gene 1452) (P48729 whole entry, looked up): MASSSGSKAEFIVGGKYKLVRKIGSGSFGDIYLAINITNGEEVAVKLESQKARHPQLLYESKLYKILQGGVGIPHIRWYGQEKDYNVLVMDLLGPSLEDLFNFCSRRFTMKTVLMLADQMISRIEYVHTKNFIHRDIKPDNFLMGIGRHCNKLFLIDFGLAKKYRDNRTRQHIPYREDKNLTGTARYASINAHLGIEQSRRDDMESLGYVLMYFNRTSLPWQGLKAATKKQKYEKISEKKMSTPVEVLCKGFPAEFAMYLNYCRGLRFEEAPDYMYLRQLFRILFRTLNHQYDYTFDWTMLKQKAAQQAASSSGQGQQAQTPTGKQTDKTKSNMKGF

In this assay the target is human Casein Kinase 1-alpha (CK1a), CSNK1A1 (gene 1452) (UniProt P48729). In words: NVS_ENZ_hCK1a: NovaScreen (NVS) Enzymatic Assay for human Casein Kinase 1-alpha (CK1a). Here is the method:
NVS_ENZ_hCK1a is a biochemical, single-readout assay that uses extracted gene-proteins in a cell-free assay. Measurements were taken 1 hour after chemical dosing in a 384-well plate.NVS_ENZ_hCK1a is one of one assay component(s) measured or calculated from the NVS_ENZ_hCK1a assay. It is designed to make measurements of enzyme activity, a form of enzyme reporter, as detected with fluorescence intensity signals by Fluorescence and electrophoretic mobility shift technology.Data from the assay component NVS_ENZ_hCK1a was analyzed into 1 assay endpoint. This assay endpoint, NVS_ENZ_hCK1a, was analyzed in the positive analysis fitting direction relative to DMSO as the negative control and baseline of activity. Using a type of enzyme reporter, loss-of-signal activity can be used to understand changes in the enzymatic activity as they relate to the gene CSNK1A1. Furthermore, this assay endpoint can be referred to as a primary readout, because this assay has produced multiple assay endpoints where this one serves a enzymatic activity function. To generalize the intended target to other relatable targets, this assay endpoint is annotated to the kinase intended target family, where the subfamily is serine/threonine kinase.
Binding assays used specific radioligands (tritiated, iodinated) with non-radioactive competitive displacement ligands in agonist or antagonist protocols (as indicated) and various reference compounds and inhibitors to titrate specific binding to receptors and transporters. Most enzyme assays (CYPs, kinases, phosphatases, proteases, HDACs) used recombinant protein and specific substrates (fluorescence mostly, some colorimetric and radioactive) and inhibitors, followed by a biochemical separation of substrate and product. All assays for the biochemical HTS were initially run in duplicate at a single concentration (10 uM for CYP450 assays and 25 uM for all others). Assay-chemical combinations meeting a pre-defined threshold (e.g., 30% inhibition and other criteria defined below) were then run in singleton concentration-response format with maximum concentration of 20 uM for CYPs and 50 uM for all others. Each assay was run with positive and negative controls, and concurrent controls on every plate. The follow-up (secondary) screen tested active chemical-pairs in concentration series, as well as a few additional assays not tested in the primary screen, some selected negative inactives, and several cases re-run in the concentration series for confirmatory purposes.
For `CN(C)[C@@H]1C(=O)C(C(N)=O)=C(O)[C@@]2(O)C(=O)C3=C(O)c4c(O)cccc4[C@@](C)(O)[C@H]3[C@H](O)[C@@H]12`, the AC50 was 36.4 µM (active).

Consider `CO/C=C(/C(=O)OC)c1ccccc1Oc1cc(Oc2ccccc2C#N)ncn1`, for which the outcome was inactive.

Take `O=S(=O)(O)C(F)(F)C(F)(F)C(F)(F)C(F)(F)C(F)(F)C(F)(F)C(F)(F)C(F)(F)F`: the AC50 was 21.1 µM (active).

In the case of `O=C(O)C1(C(=O)Nc2ccc(Cl)cc2Cl)CC1`, the AC50 was 8.67 µM (active).

With `S=C(S)NCCNC(=S)S.[Mn+2].[S-]C([S-])=NCCN=C([S-])[S-].[Zn+2]`, the AC50 was 9.19 µM (active).

For `O=C(Nc1ccc([N+](=O)[O-])cc1Cl)c1cc(Cl)ccc1O`, the compound was classed as inactive.

On to `Nc1nc(N)nc(NC2CC2)n1`, for which the outcome was inactive.

With `N#CSCSC#N`, the compound was called inactive.

For `S=C([S-])NCCNC(=S)[S-].[Mn+2]`, the AC50 was 19.4 µM (active).
